# Results taken from PMC5540273 (PLoS ONE, 2017).
# Key:
# Details in all cases: concentration: 1 μM, replicates: in singlicate; n = 1
# [1] = system: RPS6KA4(Kin.Dom.1-N-terminal)
# [2] = system: RPS6KA4(Kin.Dom.2-C-terminal)
# [3] = system: RPS6KA5(Kin.Dom.1-N-terminal)
# [4] = system: RPS6KA5(Kin.Dom.2-C-terminal)
# [5] = system: T1, RSK1(Kin.Dom.1-N-terminal)
# T1 construct: gene RPS6KA1
# [6] = system: T2, RSK1(Kin.Dom.2-C-terminal)
# T2 construct: gene RPS6KA1
# [7] = system: T3, RSK2(Kin.Dom.1-N-terminal)
# T3 construct: gene RPS6KA3
# [8] = system: T4, RSK2(Kin.Dom.2-C-terminal)
# T4 construct: gene RPS6KA3
# [9] = system: T5, RSK3(Kin.Dom.1-N-terminal)
# T5 construct: gene RPS6KA2
# [10] = system: T6, RSK3(Kin.Dom.2-C-terminal)
# T6 construct: gene RPS6KA2
# 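Note: KINOMEscan kinase panel screen.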
SMILES,%Inh [1] [%],%Inh [2] [%],%Inh [3] [%],%Inh [4] [%],%Inh [5] [%],%Inh [6] [%],%Inh [7] [%],%Inh [8] [%],%Inh [9] [%],%Inh [10] [%]
Cc1nn2c(=O)cc(N3CCO[C@H](C)C3)nc2n1Cc1cccc(Cl)c1Cl [GSK2373693],18,39,19,24,0,4,10,5,26,4
N#Cc1cnc2cc(-c3cnc(CNCCN4CCOCC4)s3)ccc2c1Nc1ccc(Oc2ccccc2)cc1 [GW664114],41,0,76,28,91.7,32,79,1,78,16
CCn1c(-c2nonc2N)nc2c(-c3ccccc3)ncc(OCCCN)c21.O=C(O)C(F)(F)F.O=C(O)C(F)(F)F [GSK260205],0,0,31,8,19,50,80,0,99.7,1
Cn1cc(-c2cnc(N)c3c(-c4ccc5c(c4)CCN5C(=O)Cc4ccccc4)csc23)cn1 [GSK2593074],1,38,0,2,9,42,0,9,0,7
COc1cc(Nc2nccc(N3CCC(NS(=O)(=O)c4ccc(NC(C)=O)cc4)CC3)n2)cc(OC)c1OC [GSK1379825],0,0,27,0,0,0,5,24,11,2
Fc1cc(Cl)ccc1Nc1ccnc2cc(-c3ccc(CN4CCOCC4)o3)ccc12 [GW560109],35,0,9,0,6,28,14,44,100,0
O=C(Nc1c(F)cccc1F)c1cc(C(=O)c2ccccc2F)c[nH]1 [GSK1326180],8,0,4,0,5,0,1,24,0,10
Nc1ncnc2scc(-c3ccc(NC(=O)Cc4cc(F)ccc4F)cc3)c12.O=C(O)C(F)(F)F [SB-731254-M],21,15,8,0,0,14,15,0,0,6
NCCC(NC(=O)c1cc(Br)c(-c2ccnc3[nH]ccc23)s1)c1ccccc1.O=C(O)C(F)(F)F.O=C(O)C(F)(F)F (stereo not drawn) [GSK1307810],44,39,46,46,37,31,44,0,13,0
Cc1ccc(Nc2ccnc(Nc3ccc(C)c(F)c3)n2)cc1O.Cl [GW582868],0,0,0,21,0,0,0,0,9,0
CC(C)c1nc(-c2ccc(F)c(NS(=O)(=O)c3c(F)cccc3F)c2)c(-c2ccnc(Nc3ccc(N4CCOCC4)nc3)n2)s1 [GSK1804250],6,0,15,3,25,9,22,27,24,6
Cl.Cl.NCC(NC(=O)c1cc(-c2cccnc2)c(-c2ccnc3[nH]ccc23)s1)c1ccccc1 (stereo not drawn) [GSK1323434],58,0,18,57,61,53,29,40,0,0
COC(=O)Nc1nc2ccc(Oc3ccc(CC(=O)Nc4cc(C(F)(F)F)ccc4F)cc3)cc2[nH]1 [GW680903],0,0,1,0,65,4,0,5,4,0
COc1ccc(C)c(Nc2ccnc(Nc3ccc(-c4cnc[nH]4)cc3)n2)c1.Cl [GW784041],26,5,8,10,0,1,0,3,1,6
Cl.N#CCc1ccc(Nc2nccc(Nc3ccc(Oc4ccccc4)cc3)n2)cc1 [GW639905],0,0,0,0,1,0,0,16,4,0
COc1cc(Nc2ccnc3cc(-c4ccncc4)ccc23)cc(OC)c1OC.Cl [GW494610],8,0,22,0,0,0,5,20,1,0
Cc1ccc(O)cc1Nc1ccnc2cc(-c3ccc(CN4CCCCC4)o3)ccc12 [GW557777],0,9,0,10,0,90.7,0,40,1,29

SMILES,%Inh [1] [%],%Inh [2] [%],%Inh [3] [%],%Inh [4] [%],%Inh [5] [%],%Inh [6] [%],%Inh [7] [%],%Inh [8] [%],%Inh [9] [%],%Inh [10] [%]
Cc1ccc(NC(=O)c2ccc(Cl)c(Cl)c2)cc1-c1ccc(C(=O)Nc2ccncc2)cc1 [GSK1398460],25,0,15,0,24,2,0,22,7,9
Cc1ccccc1CC(=O)N1CCc2cc(-c3cn(C)c4ncnc(N)c34)ccc21 [GSK2603346],11,0,20,0,0,4,0,6,24,0
CC(C)NCC(Cc1ccccc1)NC(=O)c1cc(Br)c(-c2ccnc3[nH]ccc23)s1.Cl.Cl (stereo not drawn) [GSK1383281],76,0,48,22,50,0,25,0,16,6
Fc1cc(Cl)ccc1Nc1ccnc2cc(-c3ccc(CN4CCSCC4)o3)ccc12 [GW560106],18,0,23,0,0,25,0,48,0,6
Nc1ncc(-c2ccc3nccc(-c4ccncc4)c3c2)cc1S(=O)(=O)N1CCCCC1 [GSK1693850],0,0,9,17,0,37,0,0,17,24
CC(C)(C)c1ccc(C(=O)Nc2cn3cc(-n4ccnc4)ccc3n2)cc1,0,22,10,31,0,0,25,0,0,0
Nc1cccc(-c2ccc3c(N)n[nH]c3c2)c1 [GSK2193613],12,8,35,0,13,1,1,6,7,8
Cc1ccc(NC(=O)c2cccc(N3CCCCC3)c2)cc1-c1ccc(C(=O)NCC2CC2)cc1 [GSK1917008],28,0,33,8,18,1,15,21,12,5
Cn1cc(-c2ccc3c(c2)CCN3C(=O)Cc2cc(F)cc(C(F)(F)F)c2)c2c(N)ncnc21 [GSK2635225],0,0,23,6,1,5,0,19,19,0
Cc1ccc(C)c(NC(=O)Nc2ccc(C)c(-c3ccc(C(=O)Nc4ccncc4)cc3)c2)c1 [GSK1398473],37,0,4,14,0,0,37,18,27,3
Cc1ccc(NC(=O)c2ccnc(N3CCCCC3)c2)cc1-c1ccc(C(=O)NCC2CC2)cc1 [GW775610],0,0,0,0,0,100,0,0,16,15
COc1cccc(C2=C(Nc3cccc(O)c3)C(=O)NC2=O)c1 [SB-390771],21,0,21,2,84,0,8,28,84,7
CCNC(=O)/C=C/c1n[nH]c2cc(Sc3ccccc3C(=O)NC)ccc12,8,21,4,0,24,15,8,0,8,34
Cc1cccc(Nc2nc(NCCN)ncc2C(N)=O)c1 [GSK1292139],12,0,0,29,20,31,46,7,18,1
CCOc1nccc(-c2c(-c3ccc(F)cc3)ncn2C2CCNCC2)n1 [SB-249175],8,32,100,0,16,20,52,39,17,20
CN(c1ccc2c(c1)nc(NCc1ccccc1)n2C)c1ccnc(Nc2ccc(CS(C)(=O)=O)cc2)n1.Cl [GW811603],7,0,0,0,2,0,0,24,0,23
